# Compound activity deposited in PubChem BioAssay by National Center for Advancing Translational Sciences (NCATS).
# The list is not random: actives were taken first. Their share in the collection is about 11%.
# ALDH1A1 block: qHTS Assay for Inhibitors of Aldehyde Dehydrogenase 1 (ALDH1A1) | Purified ALDH1A1, NADH fluorescence, propionaldehyde substrate | 220,000 tested, 7.3% active | AID 1030, 2008 | Potency, µM (series often up to 75.3 µM), without a hit: at the highest dose activity, negative = inhibition, usual class: inhibitors | Aldehyde dehydrogenase 1A1 (Homo sapiens), P00352;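 further: potency means the concentration at half of the fitted maximal effect; plate controls were no enzyme wells and a reference inhibitor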
# Target sequence (P00352 whole entry, looked up): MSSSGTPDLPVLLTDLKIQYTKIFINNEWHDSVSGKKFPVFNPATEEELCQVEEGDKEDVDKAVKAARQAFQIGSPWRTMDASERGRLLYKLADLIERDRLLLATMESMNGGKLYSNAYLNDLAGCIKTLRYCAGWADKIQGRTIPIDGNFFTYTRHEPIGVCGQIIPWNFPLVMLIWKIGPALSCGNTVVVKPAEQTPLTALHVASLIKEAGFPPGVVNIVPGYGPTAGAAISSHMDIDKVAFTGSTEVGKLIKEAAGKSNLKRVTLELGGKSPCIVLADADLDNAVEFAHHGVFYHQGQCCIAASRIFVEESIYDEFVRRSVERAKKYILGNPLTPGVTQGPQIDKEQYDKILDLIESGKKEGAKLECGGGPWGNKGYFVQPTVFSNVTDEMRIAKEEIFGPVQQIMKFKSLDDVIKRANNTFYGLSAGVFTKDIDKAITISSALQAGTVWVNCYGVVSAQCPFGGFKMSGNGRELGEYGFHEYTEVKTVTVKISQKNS
# PNC inhibitor: High Content Assay for Compounds that inhibit the Assembly of the Perinucleolar Compartment | 140,000 tested, 3.1% active | PC3M PTB-GFP, PNC prevalence imaging, 16 h; active compounds read low | AID 2417, 2010 | activity change (PNC), negative = inhibition, % at 10 µM;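 active means readout at or below -70, meaning at least 70% loss of cells showing the perinucleolar compartment, a nuclear body marking cancer cells; inconclusive means readout between -30 and a set limit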;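 further: plate controls were DMSO wells for no effect and camptothecin positive control wells for full effect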
#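 Read-out is percentage of cells bearing a perinucleolar compartment, from automated 20x imaging of fixed, Hoechst-stained PC3M PTB-GFP cells. Cells were seeded 4 h, then exposed 16 h to compound (23 nl of library stock) in duplicate plates.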
# HPGD inh: qHTS Assay for Inhibitors of HPGD (15-Hydroxyprostaglandin Dehydrogenase); 15-hydroxyprostaglandin dehydrogenase [NAD(+)] (Homo sapiens), P15428; purified HPGD, NADH fluorescence kinetic, PGE2 substrate; Potency, µM, without a hit: at the highest dose activity change, negative = inhibition, hits mostly inhibitors; 150,000 tested, 4.3% active; AID 894, 2007; further: potency means the concentration at half of the fitted maximal effect
#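 20 nM HPGD preincubated 15 min at room temperature with compound in 50 mM Tris-HCl pH 8, 0.01% Tween 20. Started with 1 mM NAD+ and 30 uM prostaglandin E2; NADH fluorescence (360/450 nm) read 5 times over 30-s intervals, last minus first.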
# Active calls of the source: *; ? = inconclusive; . = not tested or not shown; [ ] = remark or other dose. Unless noted, the call rests on the fitted dose curve; in most records, active means well fitted inhibition curve with a large enough effect (not every such curve was filed as active); inconclusive means small, poorly fitted or top-dose-only effect, or another doubt; inactive means no such curve, though single readings can be large or run the other way. Unless noted, on the % scale 0 is the no-effect control and ±100 the full control effect.
SMILES,ALDH1A1 block,PNC inhibitor,HPGD inh
CCOC(=O)C1CCCN(C2CC(=O)N(c3cccc(C(F)(F)F)c3)C2=O)C1 (stereo not drawn),8.9µM*,-24,-5%
CC(=O)NS(=O)(=O)c1cccnc1Nc1ccc(Cl)cc1,11%,?,1%
CN1CCN(/N=C/c2nc(-c3ccccc3Cl)n3ccccc23)CC1,-6%,-28,-14%
Nc1nc(SC2c3cccc4cccc(c34)C2NS(=O)(=O)c2ccccc2)n[nH]1 (stereo not drawn),14µM*,46,-6%
CCOc1ccc(CCNC(=O)COC(=O)c2nc3nc(C)cc(C)n3n2)cc1OCC,-2%,-14,-5%
O=C1CN(S(=O)(=O)c2ccc(Cl)cc2)CC(=O)N1CCc1ccccc1,7%,48,-7%
O=C(Nc1ccc2c(c1)OCO2)C(c1ccc(Cl)cc1)N1CCN(C(=O)c2ccco2)CC1 (stereo not drawn),-12%,9,-5%
Nc1cc(C(=O)c2ccccc2)ccc1[N+](=O)[O-],2%,.,.
O=c1oc2ccccc2cc1-c1nc(-c2ccccc2)no1,-6%,27,-21%
Cc1cccc(-c2noc(-c3ccccc3C(=O)NCC3CCCO3)n2)c1 (stereo not drawn),16µM*,50,-8%
CC(=O)N(Cc1ccccc1)c1ccc(C(=O)O)cc1,11%,-85*,-3%
Cc1cc(=O)oc(C)c1C(=O)NCCNC(=O)c1c(C)cc(=O)oc1C,-7%,-25,-4%
COc1ccc(S(=O)(=O)N(CC(=O)Nc2ccc3c(c2)OCO3)c2ccccc2OC)cc1,?,24,16µM*
Nc1ncnc2nc[nH]c12,4%,.,-11%
CC(=O)NCCNC(=O)c1ccc(-n2c(C)ccc2C)cc1,3%,.,.
COc1ccc(N(Cc2cc3ccc(C)cc3[nH]c2=O)C(=O)c2ccco2)cc1,?,-84*,-2%
CC(Oc1ccccc1)C(=O)Nc1nc2c(s1)C(=O)CC(C)(C)C2 (stereo not drawn),14µM*,?,-24%
O=C(NCc1ccco1)c1cc(-c2ccccc2)nc2ccccc12,?,-4,-8%
Cc1oc(-c2ccccc2)nc1CSc1nc2c(c(=O)[nH]1)CCC2,7%,?,4.5µM*
C=CCNC(=O)c1ccc2nccnc2c1,-17%,?,16µM*
CC1CN(c2nc3ccccn3c(=O)c2C=O)CC(C)O1 (stereo not drawn),4%,.,.
CCOC(=O)C1CCCCN1Cc1ccccc1C(F)(F)F (stereo not drawn),-9%,?,-13%
O=C1C=C(NNC(=O)c2ccncc2)CC(c2ccccc2)C1 (stereo not drawn),8.9µM*,.,.
N#CC1=C(N)Oc2cc3ccccc3cc2C1c1cccs1 (stereo not drawn),?,?,-5%
Nc1cc(S(=O)(=O)N2CCCCC2)ccc1Oc1ccccc1,12%,.,.
SMILES,ALDH1A1 block,PNC inhibitor,HPGD inh
COCC(O)CSc1nc(C)[nH]c1[N+](=O)[O-] (stereo not drawn),1%,-28,-17%
CCCCCC1C(=O)CCC1CC(=O)OC (stereo not drawn),6%,.,2%
O=C(Nc1ccnc(-c2ccncc2)n1)c1ccc(F)cc1,10%,.,.
Cc1cc2cc(CNC(=O)c3cccc([N+](=O)[O-])c3)ccc2n1C,?,10,?
CCCCCCCCS(=O)c1sc2nc(C)cc(C)c2c1N (stereo not drawn),?,48,?
O=C1OC(/C=C/c2ccccc2)=NC/1=C/C=C/c1ccccc1,?,?,-17%
O=C(Cn1[nH]c(=O)c2ccccc2c1=O)OCC(=O)N1CCc2ccccc2C1,1%,44,-12%
Cc1ccc(NC(=S)NNC(=O)c2nnn(-c3ccccc3)c2C)cc1,?,23,-12%
CC(/C=N/n1c(-c2ccco2)n[nH]c1=S)=C\c1ccccc1,-5%,?,2.5µM*
COc1ccc(C2C(=O)N(C3CCCCCC3)CC(=O)N2Cc2ccccc2)cc1OC (stereo not drawn),-12%,65,-2%
CCCn1c(SCC(=O)Nc2ccccc2-c2ccccc2)nnc1-c1ccoc1C,32µM*,14,-2%
COc1ccc(S(=O)(=O)Nc2cc3c(cc2C(C)=O)OCO3)cc1,0%,.,.
CC(C)C(=O)Cc1ccc2ccccc2n1,0%[13.5 µM],.,-3%
CCOC(=O)c1c(NC(=O)C2C3C=CC(C3)C2C(=O)O)sc2c1CC(C)(C)OC2 (stereo not drawn),-13%,.,.
Cc1c(CCOC(=O)C23CC4CC(CC(C4)C2)C3)sc[n+]1CC#N,13µM*,.,.
CC(C)(C)Nc1nc(OCC#N)nc(N2CCCCC2)n1,18µM*,.,.
Cc1cc2nc(C)n(CCCNC(=O)Nc3ccc(F)cc3)c2cc1C,1%,?,-2%
CCCS(=O)(=O)c1c(S(=O)(=O)CCC)c2c3ccccc3ccn2c1C(N)=O,9%,19,-3%
O=C(O)c1cnc(-c2ccccc2)nc1Sc1ccc(Cl)cc1,2%,0,-2%
COc1ccc(S(=O)(=O)Nc2nnc(Cc3ccc(OC)c(OC)c3)s2)cc1,2%,.,.
O=C(NCC1CCCO1)c1cnn2c1NC(c1ccccc1)CC2C(F)(F)F (stereo not drawn),6%,-27,25µM*
CC1(C)CC(=O)C(N=Nc2cc(S(=O)(=O)N3CCOCC3)ccc2Cl)=C(O)C1,0.1µM*,.,.
COc1ccccc1CNc1ncncc1-c1ccoc1,25µM*,.,-23%
CC(C)(C)NC(=O)c1nc2nc(-c3ccccc3)cc(C(F)(F)F)n2n1,?,1,?
COc1ccc(Nc2ncnc3c2cnn3Cc2ccccc2)cc1,8.9µM*,6,22µM*
O=C(c1cccc(F)c1)N1CCC2(CC1)CCN(c1ccncc1)CC2,20%,.,-13%
COc1ccc(N2CCN(c3nc(-c4cccs4)nc4ccccc34)CC2)cc1,-10%,.,.
CC(C)N(C(=O)CSc1nnc(CSc2ncccn2)n1C)C(C)C,9%,.,.
CCOC(=O)c1c(-c2ccccc2)csc1NC(=O)CCN1CCOCC1,28µM*,29,-18%
OCCn1c(Cl)nc2ccccc21,11%,-13,-1%
